Among the data in PubChem BioAssay (Tox21) are Potency and outcome values, retold here.

A short description of test [1]: qHTS assay for small molecule agonists of the p53 signaling pathway (AID 651631; calls by dose curve; note: nearly all actives have a fitted effect of over 15% in size; note: potency is the fitted concentration of half-maximal effect). Summed up:
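Fluorescence intensity from cleaved LiveBLAzer B/G substrate (2 h, room temperature) served as the signal. Beforehand, HCT-116 reporter cells bearing p53 response elements were treated 16 h at 37 °C with DMSO-dissolved compounds.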

The nature of test [2]: qHTS assay for small molecules that induce genotoxicity in human embryonic kidney cells expressing luciferase-tagged ATAD5 (AID 651632). Note: nearly all actives have a fitted effect of over 15% in size. Note: potency is the fitted concentration of half-maximal effect. Summed up: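 Test compounds were delivered by pin tool onto HEK293T reporter cells (2,000/well) expressing ATAD5 fused to luciferase. After 16 hr at 37C, 5% CO2, Amplite was added for 30 min at room temperature and luminescence was measured.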

A short description of test [3]: qHTS assay for small molecule agonists of the p53 signaling pathway - cell viability (AID 651633; calls by dose curve; note: nearly all actives have a fitted effect of over 30% in size; note: potency is the fitted concentration of half-maximal effect). A digest of the protocol:
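p53RE-bla cells were treated with compound for 16 hours at 37 C. Cytotoxicity was then measured as CellTiter-Glo luminescence after 30 min at room temperature.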
For orientation: In qHTS, concentration-response curves come from the screen itself.

Test [4] can be described thus: qHTS assay for small molecule disruptors of the mitochondrial membrane potential - cell viability (AID 720634; calls by dose curve; note: nearly all actives have a fitted effect of over 20% in size; note: potency is the fitted concentration of half-maximal effect). A digest of the protocol: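 Same-well counter-screen: following the MMP dye addition, CellTiter-Glo was added to 1 hr compound-treated HepG2 cells and luminescence read after 30 min at room temperature.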
Test [5] can be described thus: qHTS assay for small molecule disruptors of the mitochondrial membrane potential (AID 720635). Note: potency is the fitted concentration of half-maximal effect. Summed up: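 HepG2 cells exposed to compound 1 hr at 37C, then Mito-MPS dye 30 min. Ratio read of aggregate (540/590 nm) versus monomer (490/535 nm) fluorescence.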
Test [6] is described as follows: qHTS assay to test for compound auto fluorescence at 590 nm (red) in HepG2 cells (AID 720674). A digest of the protocol:
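Fluorescence at 590 nm emission following 540 nm excitation was recorded from HepG2 wells one hour after compound transfer, with DMSO-only wells as vehicle and Rose Bengal sodium equivalency as the scale.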

Test [7] in a line: qHTS assay to test for compound auto fluorescence at 535 nm (green) in HepG2 cells (AID 720675).
Test [8] can be described thus: qHTS assay to test for compound auto fluorescence at 460 nm (blue) in HEK293 cells (AID 720678). A digest of the protocol:
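Triamterene serves as the blue fluorophore standard. Compound signal at 405/460 nm is read in HEK293 wells (2,000 cells, 10% dialyzed FBS) after overnight treatment at 37C.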

The nature of test [9]: qHTS assay to test for compound auto fluorescence at 590 nm (red) in HEK293 cells (AID 720679). Summed up: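 We plated HEK293 cells in 10% dialyzed FBS medium, let them adhere for 4-5 hr, then added 23 nL compound. Overnight at 37C and 5% CO2 preceded fluorescence measurement at 540/590nm.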
Test [10] in a line: qHTS assay for small molecules that induce genotoxicity in human embryonic kidney cells expressing luciferase-tagged ATAD5 - cell viability (AID 651634; calls by dose curve; note: nearly all actives have a fitted effect of over 25% in size). Summed up: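 Quantitative high-throughput format. HEK293T cells expressing ATAD5 fused to luciferase were plated at 2,000 cells/well and treated 15.5 hr with compound versus DMSO. Viability was determined by fluorescent live-cell protease substrate, 30 min at 37C.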

Values joined by “and” are separate entries in the source; they are usually repeats but may differ in a detail not shown here. Equal entries are not always repeated. Inconclusive results are not listed. Some structures have more than one record in an assay (separate samples or runs), and their calls can disagree. Active and inactive are the calls of the source. Unless noted, calls come from the whole dose curve; as a rule, active = well fitted curve in the direction sought with a large enough effect in the repeat runs; inconclusive = weak or mixed curves; inactive = no such curve, though single readings can be large; an effect the other way counts as inactive or inconclusive.

Turning to `Oc1c(Cl)c(Cl)c(Cl)c(Cl)c1Cl`, the Potency in test [1] was 3.37 µM (active) and 3.43 µM (active); in test [5] it was 3.78 µM (active) and 1.53 µM (active). Moreover, the Potency entry in test [2], in [3] and in test [4] was “inactive” each time. The call in test [6], in [7], in [8] and in [9] was inactive.

As for `CC(C)N(C(=O)SCC(Cl)=C(Cl)Cl)C(C)C`, the Potency result in [1], in test [2], in test [3] and in test [10] was “inactive” in each case. Besides, the Potency in test [5] is 13.5 µM (active). Besides, the outcome in [6], in [7], in [8] and in [9] was inactive.

For `CCCCCCOC(=O)c1ccccc1C(=O)OCCCCCC`, the Potency entry in test [1], in test [2], in [3], in test [10] and in [4] was “inactive” each time. Also, the Potency in test [5] was 27.9 µM (active). In addition, the molecule was classed as inactive in test [6], in test [7], in test [8] and in test [9].

Consider `c1nc[nH]n1`, for which the Potency entry in test [1], in test [2], in test [3], in test [10], in [4] and in test [5] was “inactive” in each case. Moreover, the molecule was classed as inactive in test [6], in [7], in [8] and in [9].

In the case of `Nc1ccc(Cl)cc1N`, the Potency in test [1] was 19.3 µM (active); in test [2], 56.7 µM (active) and 5.45 µM (active); in [5], 4.5 µM (active) and 770 nM (active). The Potency result in test [3], in test [10] and in test [4] was “inactive” throughout. In addition, the outcome in [6], in test [7], in test [8] and in test [9] was inactive.

As for `Nc1ccc(-c2ccccc2)cc1`, the Potency entry in test [1], in test [2], in [3] and in test [10] was “inactive” throughout. Moreover, the molecule was classed as inactive in test [6], in test [7], in test [8] and in test [9].

As for `CCOc1cc(Oc2ccc(C(F)(F)F)cc2Cl)ccc1[N+](=O)[O-]`, the Potency result in [1], in test [2], in [3] and in test [10] was “inactive” each time. Besides, the Potency in test [4] is 19.5 µM (active); in test [5], 17.4 µM (active) and 24.3 µM (active). Besides, the result in test [6], in test [7], in test [8] and in [9] was inactive.

Consider `CCN(CC)C(=O)/C(Cl)=C(\C)OP(=O)(OC)OC`, for which the Potency entry in test [1], in test [2], in [3], in test [10], in test [4] and in test [5] was “inactive” throughout. The result in test [6], in test [7], in [8] and in test [9] was inactive.

Take `O=C(Nc1ccc(Br)cc1)c1cc(Br)cc(Br)c1O`: the Potency in [1] was 8.41 µM (active) and 1.53 µM (active) and 12.2 µM (active); in test [3] it was 944 nM (active) and 1.08 µM (active) and 2.17 µM (active); in [5] it was 1.88 µM (active) and 543 nM (active) and 545 nM (active). Besides, the Potency entry in test [2] and in test [4] was “inactive” in each case. For the same molecule, the molecule was classed as inactive in test [6], in test [7], in test [8] and in [9].

Turning to `c1ccc(NNc2ccccc2)cc1`, the Potency result in [1], in test [2], in [3], in test [10] and in test [5] was “inactive” each time. The call in test [6], in [7], in [8] and in [9] was inactive.

On to `O=[N+]([O-])c1c(Cl)c(Cl)c(Cl)c(Cl)c1Cl`, for which the Potency entry in test [1], in [2], in test [3], in test [10] and in test [4] was “inactive” in each case. Besides, the call in test [6], in [7], in test [8] and in [9] was inactive.

Turning to `CC(C)C(=O)OCC(C)(C)C(OC(=O)C(C)C)C(C)C` (centres undefined), the Potency entry in test [1], in test [2], in [10] and in test [4] was “inactive” each time. Further, in test [3], the Potency is 30.9 µM (active) and inactive. Besides, the outcome in test [6], in [7], in test [8] and in test [9] was inactive.

For `CCC(CC)Nc1c([N+](=O)[O-])cc(C)c(C)c1[N+](=O)[O-]`, the Potency result in test [1], in test [2], in test [3] and in test [10] was “inactive” throughout. In addition, in [5], the Potency was 49.2 µM (active). Moreover, the outcome in test [6], in [7], in test [8] and in [9] was inactive.

In the case of `CCOC(=O)C(C)OC(=O)c1cc(Oc2ccc(C(F)(F)F)cc2Cl)ccc1[N+](=O)[O-]` (centres undefined), the Potency result in test [1], in test [2], in [3] and in test [10] was “inactive” throughout. The Potency in test [5] was 21.6 µM (active) and 61.1 µM (active). The call in [6], in test [7], in test [8] and in test [9] was inactive.

Regarding `CCCCC(CC)COC(=O)c1ccc(C(=O)OCC(CC)CCCC)c(C(=O)OCC(CC)CCCC)c1` (centres undefined), the Potency result in test [1], in test [2], in [3] and in [10] was “inactive” in each case. Further, the outcome in test [6], in test [7], in test [8] and in [9] was inactive.

Take `Oc1cc(Cl)ccc1Cl`: the Potency result in test [1], in [2], in test [3], in test [10] and in test [4] was “inactive” throughout. For the same molecule, in test [5], the Potency is 28.1 µM (active) and 27.3 µM (active). Further, the result in [6], in test [7], in [8] and in test [9] was inactive.

On to `Cc1cc(Cl)ccc1OCCCC(=O)O`, for which the Potency result in test [1], in test [2], in test [3] and in test [10] was “inactive” throughout. Besides, the molecule was classed as inactive in test [6], in test [7], in [8] and in test [9].

As for `CCN(CC)N=O`, the Potency result in test [1], in [3], in test [10], in [4] and in [5] was “inactive” in each case. For the same molecule, the outcome in test [6], in test [7], in test [8] and in test [9] was inactive.

As for `CC1(C)C(C=C(Cl)Cl)C1C(=O)OC(C#N)c1cccc(Oc2ccccc2)c1` (centres undefined), the Potency entry in test [1], in test [2], in [3] and in test [10] was “inactive” each time. For the same molecule, the call in test [6], in test [7], in test [8] and in test [9] was inactive.

`CNC(=O)N(C)c1nnc(C(C)(C)C)s1`: the Potency entry in test [1], in test [2], in test [3], in [10] and in test [4] was “inactive” each time. Also, the molecule was called inactive in test [6], in [7], in [8] and in test [9].

Consider `Cc1ccc(OP(=O)(Oc2ccc(C)cc2)Oc2ccc(C)cc2)cc1`, for which the Potency entry in test [1], in test [2], in test [3] and in test [10] was “inactive” each time. Besides, the Potency in [5] was 24.3 µM (active). Besides, the outcome in test [6], in [7], in [8] and in test [9] was inactive.

As for `c1ccc(P(c2ccccc2)c2ccccc2)cc1`, the Potency result in test [1], in [2], in test [3], in test [10] and in [4] was “inactive” in each case. Besides, the result in test [6], in test [7], in test [8] and in test [9] was inactive.

In the case of `C#C[C@]1(O)CC[C@H]2[C@@H]3CCC4=CC(=O)CC[C@]4(C)[C@H]3CC[C@@]21C`, the Potency entry in test [1], in test [2], in test [3], in test [10] and in [4] was “inactive” in each case. In addition, the molecule was called inactive in test [6], in [7], in [8] and in test [9].
